Measurements published in PubChem BioAssay.
Several values for one entry are separate records, joined by “and”; a condition that tells them apart may be missing. Identical values can stand only once. For part of these data: Entries with a potency or affinity are not part of this list. A structure can be active in one record and inactive in another. Activity calls are given as the source filed them. Unless noted, how the calls were made is not given here.

How the values were obtained:
[1] = antimalarial activity against Dd2 strain (AID 2302;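 active means growth inhibition above 50% at the single 2 µM test dose, taken to imply half-maximal potency below 2 µM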;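 further: 0% = DMSO untreated growth and 100% = chloroquine plus artemisinin killed control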); conditions: P. falciparum Dd2 in RBCs, LDH growth readout, 72 h; at 2 µM; stronger effect = higher value
[2] = HepG2 cytotoxicity, primary screen, cytotoxicity control for P. falciparum antimalarial project, cell-based, ATP luminescence (AID 2303;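 active means inhibition above 50%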;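 further: 0% = DMSO wells and 100% = digitonin-killed cells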); conditions: HepG2 viability, 24-48 h, at 10 µM, stronger effect = higher value
[3] = target: L-lactate dehydrogenase (Plasmodium falciparum (isolate CDC / Honduras)) (UniProt Q27743); assay: PfLDH activity inhibition – cell lysate, 3D7 strain, counter-screen for P. falciparum growth inhibition project (AID 2304);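 further: 0% = vehicle and 100% = reference inhibitor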; conditions: P. falciparum 3D7 crude extract, LDH APAD/NBT absorbance; at 2 µM; stronger effect = higher value
L-lactate dehydrogenase (Plasmodium falciparum (isolate CDC / Honduras)), sequence (Q27743 whole entry, looked up): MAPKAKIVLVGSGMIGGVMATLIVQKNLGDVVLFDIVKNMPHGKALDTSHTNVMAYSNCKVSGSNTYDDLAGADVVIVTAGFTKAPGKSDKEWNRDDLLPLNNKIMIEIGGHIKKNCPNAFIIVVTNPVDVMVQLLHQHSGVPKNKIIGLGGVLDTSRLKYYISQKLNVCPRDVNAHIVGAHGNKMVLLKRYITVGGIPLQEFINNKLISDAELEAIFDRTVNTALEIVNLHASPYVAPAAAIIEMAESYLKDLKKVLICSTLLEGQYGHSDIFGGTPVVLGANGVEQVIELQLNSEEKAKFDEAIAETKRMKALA

[4] = inhibition of 3D7 malaria parasite growth – strain 3D7 (AID 2306);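 further: 0% = DMSO wells and 100% = chloroquine plus artemisinin control wells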; conditions: P. falciparum 3D7 erythrocytic growth, LDH absorbance, 72 h; at 2 µM; stronger effect = higher value
[5] = target: Calcium-dependent protein kinase 1 (Plasmodium falciparum (isolate 3D7)) (UniProt P62344); assay: PfCDPK1 kinase inhibitors, biochemical, TCAMS library (AID 1159585; cut-off not given, nearly all actives have IC50 up to about 0.98 µM;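 further: inhibitors leave more ATP so luminescence rises with inhibition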); conditions: recombinant PfCDPK1, Kinase-Glo ATP depletion luminescence
Calcium-dependent protein kinase 1 (Plasmodium falciparum (isolate 3D7)), sequence (P62344 whole entry, looked up): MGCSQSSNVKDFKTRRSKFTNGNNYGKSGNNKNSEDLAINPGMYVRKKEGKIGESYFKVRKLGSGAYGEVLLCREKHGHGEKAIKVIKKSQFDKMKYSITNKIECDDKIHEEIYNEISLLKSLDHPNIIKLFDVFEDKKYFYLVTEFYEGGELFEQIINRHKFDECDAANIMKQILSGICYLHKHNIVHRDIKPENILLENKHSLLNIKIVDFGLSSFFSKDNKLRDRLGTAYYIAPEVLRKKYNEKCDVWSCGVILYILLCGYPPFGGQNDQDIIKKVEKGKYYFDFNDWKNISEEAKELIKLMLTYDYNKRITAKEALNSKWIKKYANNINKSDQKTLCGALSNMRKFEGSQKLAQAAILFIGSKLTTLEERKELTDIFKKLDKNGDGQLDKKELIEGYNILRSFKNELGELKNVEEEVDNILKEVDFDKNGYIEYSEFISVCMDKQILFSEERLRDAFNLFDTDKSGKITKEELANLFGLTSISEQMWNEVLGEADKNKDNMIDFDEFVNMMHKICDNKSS

[6] = target: Plasmodium falciparum protein kinase 6 (PK6, PF3D7_1337100) (UniProt Q8IDW1); assay: PfPK6 kinase inhibitors, biochemical, TCAMS library (AID 1159586); conditions: recombinant PfPK6, Kinase-Glo ATP depletion luminescence
Plasmodium falciparum protein kinase 6 (PK6, PF3D7_1337100), sequence (Q8IDW1 1-305): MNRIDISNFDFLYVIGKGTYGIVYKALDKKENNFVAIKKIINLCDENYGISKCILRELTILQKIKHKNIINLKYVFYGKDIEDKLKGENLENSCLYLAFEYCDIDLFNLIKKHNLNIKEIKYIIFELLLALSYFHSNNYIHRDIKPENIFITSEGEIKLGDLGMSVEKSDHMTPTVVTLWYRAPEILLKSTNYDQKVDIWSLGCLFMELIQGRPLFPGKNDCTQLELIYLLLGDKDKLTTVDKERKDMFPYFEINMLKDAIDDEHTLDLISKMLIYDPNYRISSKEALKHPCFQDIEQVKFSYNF

[7] = target: Protein kinase 7 (PK7), Plasmodium falciparum 3D7 (PF3D7_0213400) (UniProt Q7YTF7); assay: inhibition of Plasmodium PK7 catalytic activity – biochemical, TCAMS antimalarial set, Kinase-Glo luminescence (AID 1159587); conditions: recombinant PfPK7, Kinase-Glo ATP depletion luminescence
Protein kinase 7 (PK7), Plasmodium falciparum 3D7 (PF3D7_0213400), sequence (Q7YTF7 1-343): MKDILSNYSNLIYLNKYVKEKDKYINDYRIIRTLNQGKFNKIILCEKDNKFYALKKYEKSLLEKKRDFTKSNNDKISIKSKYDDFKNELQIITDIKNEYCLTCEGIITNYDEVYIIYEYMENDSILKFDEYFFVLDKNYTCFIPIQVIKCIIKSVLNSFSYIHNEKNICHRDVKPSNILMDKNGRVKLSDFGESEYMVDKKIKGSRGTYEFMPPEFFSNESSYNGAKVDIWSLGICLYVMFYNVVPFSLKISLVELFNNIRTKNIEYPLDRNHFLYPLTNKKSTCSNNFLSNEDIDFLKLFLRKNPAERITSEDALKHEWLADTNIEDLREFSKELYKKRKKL

[8] = target: Calcium-dependent protein kinase 4 (Plasmodium falciparum (isolate 3D7)) (UniProt Q8IBS5); assay: PfCDPK4 kinase inhibitors, biochemical, TCAMS library (AID 1159588; cut-off not given, nearly all actives have IC50 up to about 0.91 µM); conditions: recombinant PfCDPK4, Kinase-Glo ATP depletion luminescence
Calcium-dependent protein kinase 4 (Plasmodium falciparum (isolate 3D7)), sequence (Q8IBS5 whole entry, looked up): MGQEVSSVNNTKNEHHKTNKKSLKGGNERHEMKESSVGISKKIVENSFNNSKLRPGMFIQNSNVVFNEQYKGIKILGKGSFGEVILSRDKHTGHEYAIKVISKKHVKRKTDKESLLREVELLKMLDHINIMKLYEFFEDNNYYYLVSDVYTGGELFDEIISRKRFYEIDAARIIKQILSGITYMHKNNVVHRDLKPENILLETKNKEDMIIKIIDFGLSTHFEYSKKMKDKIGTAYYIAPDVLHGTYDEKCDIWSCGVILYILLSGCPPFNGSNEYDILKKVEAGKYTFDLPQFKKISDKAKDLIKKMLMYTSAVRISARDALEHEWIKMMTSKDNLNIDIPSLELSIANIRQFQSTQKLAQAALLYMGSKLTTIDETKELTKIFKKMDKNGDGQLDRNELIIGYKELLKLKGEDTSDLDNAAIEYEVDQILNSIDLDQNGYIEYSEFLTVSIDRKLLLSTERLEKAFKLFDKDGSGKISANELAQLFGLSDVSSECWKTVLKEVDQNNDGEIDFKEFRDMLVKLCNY

Structure (SMILES)	growth inhibition [1]	inhibition [2]	inhibition [3]	growth inhibition [4]	outcome [5]	outcome [6]	outcome [7]	outcome [8]
Cc1ccc(NC(=O)NCCCCCN2CCC(c3c[nH]c4ccccc34)CC2)cc1I	5% (inactive)	96% (active)	6% (inactive)	94% (active)	inactive	inactive	inactive	inactive
c1ccc(Oc2cccc(Nc3ccnc4ccccc34)c2)cc1	14% (inactive)	48% (inactive)	6% (inactive)	95% (active)	inactive	inactive	inactive	inactive
COc1cccc(-c2ccc3ccnc(N)c3c2)c1	93% (active)	40% (inactive)	0% (inactive)	101% (active)	inactive	inactive	inactive	inactive
COc1ccc(C(C(=O)NC2CCN(C[C@H](O)c3ccnc4ccc(OC)cc34)CC2)N2CCN(Cc3ccccc3)CC2)cc1 (stereo partly drawn)	72% (active)	18% (inactive)	-9% (inactive)	100% (active)	inactive	inactive	inactive	inactive
Cn1ncc2c3c(CCN4CCC(NCc5cc6c(cn5)OCCO6)CC4)c(Cl)cnc3ccc21	34% (inactive)	1% (inactive)	0% (inactive)	95% (active)	inactive	inactive	inactive	inactive
CCc1cn(CC(=O)N(CCOc2ccc(-c3ccc(C(F)(F)F)cc3)cc2)CCN(CC)CC)c(SCc2ccc(F)cc2)nc1=O	29% (inactive)	46% (inactive)	-3% (inactive)	95% (active)	inactive	inactive	inactive	inactive
Cc1ccccc1C1CCN(C2CCC(NC(=O)/C=C/c3cccc(F)c3)CC2)CC1 (stereo not drawn)	38% (inactive)	46% (inactive)	-3% (inactive)	84% (active)	inactive	inactive	inactive	inactive
O=C(/C=C/c1ccc(Cl)c(Cl)c1)NC1CCC(CN2CCC(c3c[nH]c4ccncc34)CC2)CC1 (stereo not drawn)	96% (active)	16% (inactive)	-1% (inactive)	100% (active)	inactive	inactive	inactive	inactive
O=c1cc(NCCCNCc2cc(F)cc(C(F)(F)F)c2)[nH]c2ccccc12	15% (inactive)	-6% (inactive)	1% (inactive)	92% (active)	inactive	inactive	inactive	inactive
CC(C)(C)c1ccc(CN2CCC(NC(=O)c3ccc(-c4ccccc4Cl)s3)CC2)cc1	29% (inactive)	36% (inactive)	4% (inactive)	84% (active)	inactive	inactive	inactive	inactive
CC(C)(C)NC(=O)COC(=O)c1c2c(nc3ccccc13)C(=Cc1ccc3c(c1)OCO3)CCC2	82% (active)	7% (inactive)	-4% (inactive)	90% (active)	inactive	inactive	inactive	inactive
COc1ccc(CNCc2ccccc2)cc1-c1ccc(S(=O)(=O)NCCN2CCCC2)cc1	39% (inactive)	38% (inactive)	-1% (inactive)	96% (active)	inactive	inactive	inactive	inactive
Clc1ccc2c(NN=Cc3cccnc3)ccnc2c1	86% (active)	-9% (inactive)	3% (inactive)	100% (active)	inactive	inactive	inactive	inactive
CS(=O)(=O)c1ccc(CCNCc2ccc(-c3ccc(CN(C(=O)c4cccc(C#N)c4)C4CCN(Cc5ccccc5)CC4)cc3)nc2)cc1	56% (active)	20% (inactive)	1% (inactive)	96% (active)	inactive	inactive	inactive	inactive
CN(C)CCCOc1ccc(CCCCc2ccc(Cl)cc2C(=O)c2ccccc2)cc1	8% (inactive)	8% (inactive)	-7% (inactive)	92% (active)	inactive	inactive	inactive	inactive
O=C1C(c2ccccc2)=C(Nc2cc(Cl)cc(Cl)c2)c2ccccc21	94% (active)	-4% (inactive)	-3% (inactive)	96% (active)	inactive	inactive	inactive	inactive
COc1ccc(CCn2c(=N)c(C(=O)NCc3cccnc3)cc3c(=O)n4cccc(C)c4nc32)cc1	12% (inactive)	5% (inactive)	0% (inactive)	92% (active)	inactive	inactive	inactive	inactive
O=C(/C=C/c1ccc(Cl)c(Cl)c1)NCCCCCN1CCC(NC(=O)Nc2cccc(C(F)(F)F)c2)CC1	11% (inactive)	61% (active)	4% (inactive)	102% (active)	inactive	inactive	inactive	inactive

Structure (SMILES)	growth inhibition [1]	inhibition [2]	inhibition [3]	growth inhibition [4]	outcome [5]	outcome [6]	outcome [7]	outcome [8]
CCN(CC)c1cc(C)c2cc(NC(=O)c3cc(=O)c4ccccc4o3)ccc2n1	67% (active)	14% (inactive)	1% (inactive)	97% (active)	inactive	inactive	inactive	inactive
O=C1C(c2ccccc2)=C(Nc2ccc(Cl)cc2)c2ccccc21	59% (active)	5% (inactive)	-2% (inactive)	91% (active)	inactive	inactive	inactive	inactive
CC(C)C(C)(C#N)NC(=O)CSc1nc2ccc([N+](=O)[O-])cc2s1 (stereo not drawn)	81% (active)	-11% (inactive)	3% (inactive)	95% (active)	inactive	inactive	inactive	inactive
COc1cc(C(F)(F)F)c2cc(CNCCCNc3nc4ccccc4[nH]3)[nH]c2c1	0% (inactive)	60% (active)	-6% (inactive)	101% (active)	inactive	inactive	inactive	inactive
COc1ccc(NC(=O)N2CCN(CCCCCNC(=O)/C=C/c3ccc(C(F)(F)F)cc3)CC2)cc1Cl	-5% (inactive)	25% (inactive)	-2% (inactive)	94% (active)	inactive	inactive	inactive	inactive
Cc1cccc2[nH]c(-c3ccc(-c4cccc(NC(=O)NCc5cccc(F)c5)c4)cc3)nc12	5% (inactive)	27% (inactive)	6% (inactive)	94% (active)	inactive	inactive	inactive	inactive
Cc1cccc(C=NNc2cc(C)nc3ccc(F)cc23)n1	45% (inactive)	1% (inactive)	3% (inactive)	95% (active)	inactive	inactive	inactive	inactive
CCN(CC(C)O)C(=O)c1ccc(-c2ccc(-c3nc4c(C)cccc4[nH]3)cc2)cc1 (stereo not drawn)	13% (inactive)	18% (inactive)	-5% (inactive)	94% (active)	inactive	inactive	inactive	inactive
COc1ccc2ncc(F)c(CCN3CCC(CNC(=O)C(=O)c4c[nH]c5ccccc45)CC3)c2n1	99% (active)	48% (inactive)	-6% (inactive)	103% (active)	inactive	inactive	inactive	inactive
NC1=NC(c2ccccc2)(c2ccccc2)C(=O)N1C1CCCCC1	87% (active)	13% (inactive)	0% (inactive)	100% (active)	inactive	inactive	inactive	inactive
CCCc1cn2c3c(cc(C(=O)N[C@@H](Cc4ccccc4)[C@H](O)CNC4CCCCC4)cc13)N(CC)S(=O)(=O)CC2	98% (active)	2% (inactive)	-2% (inactive)	98% (active)	inactive	inactive	inactive	inactive
O=C(/C=C/c1ccc(Cl)c(Cl)c1)NC1CCN(Cc2ccc(O)cc2)CC1	43% (inactive)	-1% (inactive)	3% (inactive)	103% (active)	inactive	inactive	inactive	inactive
COc1ccccc1N1CCN(Cc2cc(C(C)C)c(C)cc2O)CC1	98% (active)	7% (inactive)	2% (inactive)	97% (active)	inactive	inactive	inactive	inactive
CCc1nc2c(N)nc(N)nc2nc1-c1ccc(OC)cc1	-3% (inactive)	44% (inactive)	2% (inactive)	86% (active)	inactive	inactive	inactive	inactive
Cc1cc(N[C@@H](Cc2ccccc2)C(=O)NCCc2ccccc2)nc(NCCc2ccc(F)cc2)n1	89% (active)	9% (inactive)	2% (inactive)	99% (active)	inactive	inactive	inactive	inactive
COc1ccc(-c2cc(C(=O)N[C@@H](CC3CCCCC3)C(=O)NCCN3CCCCC3)ccc2O)cc1	72% (active)	3% (inactive)	0% (inactive)	98% (active)	inactive	inactive	inactive	inactive
CN(C)CCNC(=O)N1CCCN(c2ncnc3cc(-c4ccccc4)sc23)CC1	37% (inactive)	5% (inactive)	5% (inactive)	96% (active)	inactive	inactive	inactive	inactive
COc1ccc2ncc(F)c(C(O)CN3CCC(NCc4ccc5c(n4)NC(=O)CO5)CC3)c2c1 (stereo not drawn)	51% (active) and 88% (active)	6% (inactive) and 51% (active)	3% (inactive) and -2% (inactive)	99% (active) and 100% (active)	inactive	inactive	inactive	inactive
